Data reported in PubChem BioAssay (NCATS).
Where “and” joins values, the source holds several entries; their conditions need not be identical. Equal entries are not always repeated. Inconclusive results are not listed. Calls of active or inactive are those of the source. Unless noted, calls come from the whole dose curve; as a rule, active = well fitted curve in the direction sought with a large enough effect; inconclusive = small, poorly fitted or top-dose-only effect, or another doubt; inactive = no such curve, though single readings can be large; an effect the other way counts as inactive or inconclusive.

Legend:
[1] = molecular target: Cytochrome P450 3A4 (Homo sapiens) (UniProt P08684); assay: qHTS Assay for Activators of Cytochrome P450 3A4 (AID 885); note: nearly all actives have a fitted effect of over 65% in size
Summary of the method: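 Signal was normalized against complete inhibition by 57 uM ketoconazole. The reaction used 20nM CYP3A4 with 25uM Luciferin-PPXE, 10-min compound preincubation and a 60-min NADPH-supported step at RT.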

[2] = MultiTox-Fluor Cytotoxicity Assay - LYMP1-001 - Dead Cells (AID 946); note: potency is the fitted concentration of half-maximal effect
Summary of the method: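 Cytotoxicity as increased dead-cell protease fluorescence (bis-AAF-R110, 485/520 nm), read 60 min after MultiTox-Fluor reagent. Human lymphoblastoid line exposed 16 h; Hill-fitted AC50, with DMSO as 0% and 15 uM tetraoctylammonium bromide as 100%.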

[3] = MultiTox-Fluor Cytotoxicity Assay - LYMP1-001 - Live Cells (AID 947); note: potency is the fitted concentration of half-maximal effect
[4] = MultiTox-Fluor Cytotoxicity Assay - LYMP1-002 - Dead Cells (AID 960); note: potency is the fitted concentration of half-maximal effect; nearly all actives have a fitted effect of over 60% in size
Summary of the method: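 Acute cytotoxicity in a human lymphoblastoid line is scored as rising dead-cell protease signal after 16 hr exposure at 37 C, measured fluorometrically (485/520).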

[5] = MultiTox-Fluor Cytotoxicity Assay - LYMP1-003 - Dead Cells (AID 961); note: potency is the fitted concentration of half-maximal effect; nearly all actives have a fitted effect of over 70% in size
Summary of the method: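 Dead-cell protease release, detected as bis-AAF-R110 fluorescence at 485/520 nm, was measured in LYMP1-003 cells after 16 h compound treatment at 37 C. AC50 values came from Hill-modeled qHTS curves normalized to DMSO (0%) and 15 uM tetraoctylammonium bromide (100%).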

[6] = MultiTox-Fluor Cytotoxicity Assay - LYMP1-003 - Live Cells (AID 962); note: potency is the fitted concentration of half-maximal effect
Summary of the method: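 Cells plated at 2500 per well and incubated 5 hr; compounds added and incubated 16 hr at 37 C; MultiTox-Fluor reagent added for 60 min at room temperature; fluorescence of liberated AFC measured at 405/510 nm.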

[7] = Cell Viability - LYMP1-003 - Assay at 24 hr (AID 963); note: potency is the fitted concentration of half-maximal effect
Summary of the method: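 Acute toxicity in LYMP1-003 lymphoblastoid cells: 24 hr compound treatment at 37 C, ATP measured with CellTiter-Glo after 30 min at room temperature. AC50 derived by fitting the Hill equation to qHTS titrations.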

[8] = Cell Viability - LYMP1-003 - Assay at 40 hr (AID 964); note: potency is the fitted concentration of half-maximal effect; nearly all actives have a fitted effect of over 60% in size
Summary of the method: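 This qHTS cytotoxicity screen treats human lymphoblastoid cells (LYMP1-003) with compounds for 40 hr and quantifies cellular ATP via luciferase luminescence.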

[9] = Cell Viability - LYMP2-005 (AID 967); note: potency is the fitted concentration of half-maximal effect
Summary of the method: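 Human lymphoblastoid LYMP2-005 cells, 2,500 per well in complete medium, rested 5 h at 37C then compound-treated 24 h at 37C. Intracellular ATP read by CellTiter-Glo luminescence after 30 min at room temperature; AC50 from Hill-equation fits of concentration-response data.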

[10] = Cell Viability - LYMP2-013 (AID 970); note: potency is the fitted concentration of half-maximal effect; nearly all actives have a fitted effect of over 55% in size
Summary of the method: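 Acute toxicity was measured in human lymphoblastoid cells (2500/well) exposed to compound titrations for 24 hr, with ATP luminescence (CellTiter-Glo) as read-out and AC50 fitted by Hill equation.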

[11] = Cell Viability - LYMP2-017 (AID 972); note: potency is the fitted concentration of half-maximal effect; nearly all actives have a fitted effect of over 55% in size
Summary of the method: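 Steps: plate 2500 lymphoblastoid cells per well; incubate 5 hr at 37 C; add compound across a concentration series and incubate 24 hr at 37 C; add CellTiter-Glo and read luminescence after 30 min at room temperature; fit Hill curves for AC50.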

[12] = Cell Viability - LYMP2-019 (AID 973); note: potency is the fitted concentration of half-maximal effect; nearly all actives have a fitted effect of over 55% in size
Summary of the method: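 Cells plated at 2500/well and allowed 5 hr at 37 C before compound addition. After 24 hr incubation, CellTiter-Glo reagent was added, plates sat 30 min at room temperature, and luminescence was recorded.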

[13] = Cell Viability - LYMP2-021 (AID 974);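 note: potency is the fitted concentration of half-maximal effect; compound exposure lasts 24 hours at 37 °C; nearly all actives have a fitted effect of over 55% in size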
Summary of the method: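 Concentration-response cytotoxicity in a human lymphoblastoid line: 24 hr treatment at 37 C in complete culture medium, tetraoctylammonium bromide as positive control, luminescent ATP quantitation as viability measure.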

[14] = Cell Viability - LYMP2-002 (AID 977); note: potency is the fitted concentration of half-maximal effect
Summary of the method: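 Luminescent ATP readout (CellTiter-Glo, 30 min room temperature) after 24 h compound exposure at 37 C of a human lymphoblastoid line, 2500 cells/well. AC50 values derived by standard Hill fitting of qHTS concentration-response data.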

[15] = Cell Viability - LYMP2-006 (AID 978); note: potency is the fitted concentration of half-maximal effect; nearly all actives have a fitted effect of over 60% in size
Summary of the method: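 Human lymphoblastoid cells (LYMP2-006), 2500/well in complete medium, were treated with compound for 24 hr at 37 C. Cellular ATP was read by CellTiter-Glo luminescence after 30 min, and AC50 values came from Hill-equation fits of concentration-response data.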

[16] = Cell Viability - LYMP2-007 (AID 979);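 note: potency is the fitted concentration of half-maximal effect; cells exposed to compound for 24 h before reading; nearly all actives have a fitted effect of over 60% in size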
Summary of the method: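 Acute toxicity is scored as a concentration-dependent fall in intracellular ATP in human lymphoblastoid cells treated 24 hr at 37 C, measured by luciferase luminescence; Hill-equation modelling yields AC50.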

[17] = Cell Viability - LYMP2-008 (AID 980)
Summary of the method: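 Acute cytotoxicity is scored as concentration-dependent loss of cellular ATP in a human lymphoblastoid line after 24 hr treatment at 37 C. ATP is quantified by luciferase luminescence.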

[18] = Cell Viability - LYMP2-010 (AID 981)
Summary of the method: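 Acute toxicity is scored as a concentration-dependent loss of cellular ATP in human lymphoblastoid cells after 24 hr compound exposure in complete medium. Tetraoctylammonium bromide is the positive control.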

[19] = Cell Viability - LYMP2-012 (AID 982)
[20] = Cell Viability - LYMP2-016 (AID 984)
Summary of the method: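 Human lymphoblastoid LYMP2-016 cells, 2500 per well, treated with compounds for 24 h at 37 C. Viability read as intracellular ATP by CellTiter-Glo luminescence after 30 min at room temperature; AC50 from Hill fits of concentration-response.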

[21] = Cell Viability - LYMP2-018 (AID 985);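 note: potency is the fitted concentration of half-maximal effect; compound exposure lasted 24 hr at 37 °C; nearly all actives have a fitted effect of over 50% in size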
Summary of the method: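 Acute cytotoxicity is scored as a concentration-dependent drop in intracellular ATP after 24 hr exposure of the lymphoblastoid line in complete culture medium, measured by luciferase luminescence. Potency is expressed as AC50 from Hill modelling.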

[22] = Cell Viability - LYMP2-020 (AID 986)
Summary of the method: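 Acute cytotoxicity in a human lymphoblastoid line is scored as a concentration-dependent fall in cellular ATP after 24 hr at 37 C in complete medium. The positive control is tetraoctylammonium bromide, and potency is given as Hill-fit AC50.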

[23] = Cell Viability - LYMP2-026 (AID 989); note: potency is the fitted concentration of half-maximal effect; nearly all actives have a fitted effect of over 50% in size
Summary of the method: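 Concentration-dependent loss of intracellular ATP in human lymphoblastoid cells after 24 hr at 37 C, quantified by luciferase luminescence. AC50 derived from standard Hill equation.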

[24] = Cell Viability - LYMP1-002 - Assay at 40 hr (AID 994)
Summary of the method: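 Viability in the human lymphoblastoid line was measured as intracellular ATP via CellTiter-Glo after 40 hr compound exposure. Tetraoctylammonium bromide served as positive control.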

[25] = molecular target: Bile acid receptor (Homo sapiens) (UniProt Q96RI1); assay: qHTS assay for small molecule agonists of farnesoid X receptor signaling (AID 588527; calls by dose curve;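 note: series mostly up to about 77 µM; 0% = vehicle basal and 100% = reference agonist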); settings: HEK293T FXR-UAS-bla, beta-lactamase ratio, 16 h; activation: hits give high values
Summary of the method: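 Agonist-mode beta-lactamase reporter in GeneBLAzer FXR-UAS-bla HEK293T cells, titration up to 92 uM, 16 h exposure at 37 C, CCF4 fluorescence. Response scaled to DMSO (0%) and 100 uM chenodeoxycholic acid (100%), then Hill-fitted for EC50 and efficacy.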

[26] = qHTS assay for small molecule agonists of the antioxidant response element (ARE) signaling pathway measured by Nrf2-dependant transcriptional activity (AID 720636; active = well fitted curve in the direction sought with a large enough effect in the repeat runs; an effect the other way counts as inactive or inconclusive; note: % of control where 0% means no effect)
Summary of the method: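 ARE-luc HepG2 cells carrying an Nrf2-responsive luciferase reporter were plated in medium with 1% dialyzed FBS, left 6 hr at 37 C to attach, then exposed to compound for 16 hr. Luciferase luminescence was read after ONE-Glo addition.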

[27] = qHTS assay for small molecule antagonists of the retinoid-related orphan receptor gamma (ROR-gamma) signaling pathway - cell viability counter screen (AID 720652; active = well fitted curve in the direction sought with a large enough effect in the repeat runs; an effect the other way counts as inactive or inconclusive;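 note: potency is the fitted concentration of half-maximal effect; compound exposure lasted 16 hr before ATP read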)
Summary of the method: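 Cytotoxicity is quantified via intracellular ATP (CellTiter-Glo luminescence) in doxycycline-induced CHO ROR response element-luciferase reporter cells treated with compound for 16 hr at 37 C, 5% CO2.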

[28] = qHTS assay for small molecule agonists of the antioxidant response element (ARE) signaling pathway measured by Nrf2-dependant transcriptional activity - cell viability counter screen (AID 720653; active = well fitted curve in the direction sought with a large enough effect in the repeat runs; an effect the other way counts as inactive or inconclusive; note: potency is the fitted concentration of half-maximal effect); settings: ARE-bla HepG2 viability, CellTiter-Glo ATP luminescence, 16 h; max response: hits give low values
Summary of the method: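 ARE-bla HepG2 cells (2,000/well) rested 5 hrs at 37C/5% CO2, then exposed to compounds in DMSO for 16 hrs. Viability was read in the same wells as intracellular ATP by luminescence, 30 min at room temperature after reagent addition.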

[29] = molecular target: Peroxisome proliferator-activated receptor delta (Homo sapiens) (UniProt Q03181); assay: qHTS assay for small molecule agonists of peroxisome proliferator-activated receptor delta signaling (AID 588534; calls by dose curve;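 note: 0% = DMSO basal wells and 100% = positive control agonist at 10 µM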)
Summary of the method: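 Reporter cells were plated and held 5 hrs at 37 C before compounds were added. After 18 hrs at 37 C, CCF4 dye was loaded for 2 hrs at RT and fluorescence measured.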

[30] = molecular target: Luciferin 4-monooxygenase (Photinus pyralis) (UniProt P08659); assay: Biochemical firefly luciferase enzyme assay for NPC (AID 624030);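 note: purified P. pyralis luciferase at 10 nM with luciferin and ATP substrate; series mostly up to about 59 µM; 0% = DMSO and -100% = full luciferase inhibition by PTC124 control; nearly all actives have a fitted effect of over 70% in size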
Summary of the method: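 Counter-screen for direct inhibition of the luciferase enzyme by approved-drug library compounds, run at 10 nM enzyme in 50 mM Tris acetate (final). Luminescence was read within 5 min of enzyme-buffer addition and normalized to PTC124 versus DMSO (0%).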

[31] = molecular target: Peroxisome proliferator-activated receptor gamma (Homo sapiens) (UniProt P37231); assay: qHTS assay for small molecule agonists of peroxisome proliferator-activated receptor gamma signaling (AID 588536; active = well fitted curve in the direction sought with a large enough effect in the signal ratio, with a control signal flat, not every such curve was filed as active; the % refers to the signal ratio;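 note: 0% = DMSO basal wells and 100% = rosiglitazone at 2 µM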)
Summary of the method: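 Ratiometric blue/green fluorescence (405 nm excitation; 460 and 530 nm emission) from CCF4-loaded HEK293 reporter cells serves as signal. Exposure to test compounds lasts 16 h at 37 C in medium containing 1% charcoal/dextran-treated serum.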

[32] = molecular target: Vitamin D3 receptor (Homo sapiens) (UniProt P11473); assay: qHTS assay for small molecule agonists of vitamin D receptor signaling (AID 588543; calls by dose curve;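 note: 0% = DMSO basal and 100% = reference agonist control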)
Summary of the method: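 VDR-UAS-bla HEK293T cells, 2000/well, 2% charcoal-stripped FBS; compound titration 16 h at 37 C; CCF4 beta-lactamase ratio read. Normalized to 50 nM 1-alpha,25-dihydroxyvitamin D3 (100%) and DMSO; Hill fit gives EC50, efficacy.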

[33] = qHTS assay for small molecule activators of the nuclear factor-kappa B (NF-kB) signaling pathway (AID 651749; active = well fitted activation curve with a large enough effect in the signal ratio; the % refers to the signal ratio; note: series mostly up to about 77 µM; % of control where 0% means no effect); settings: NF-kB-bla ME-180 cells, beta-lactamase FRET ratio, 16 h; activation: hits give high values
Summary of the method: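 ME-180 cells stably carrying a beta-lactamase reporter under an NF-kB response element were exposed to compound or DMSO vehicle for 16 hr at 37C, 5% CO2. Pathway activation was read by FRET, since reporter expression disrupts FRET.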

[34] = qHTS assay for environmental chemicals that activate the Aryl hydrocarbon Receptor (AhR) signaling pathway (AID 651777); settings: 1A2-DRE human hepatoma cells, luciferase, 24 h; activation: hits give high values; note: % of control where 0% means no effect; nearly all actives have a fitted effect of over 15% in size
Summary of the method: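 Human hepatoma 1A2-DRE cells, stably carrying a dioxin response element and CYP1A2 promoter driving luciferase, were exposed to compounds for 24 hr at 37 C and 5% CO2. Luciferase signal was then read after 30 min One-Glo at room temperature.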

[35] = molecular target: Peroxisome proliferator-activated receptor alpha (Homo sapiens) (UniProt Q07869); assay: qHTS assay for small molecule agonists of the peroxisome proliferator-activated receptor alpha (PPARalpha) signaling pathway (AID 651778); settings: PathHunter PPARalpha complementation, chemiluminescence, 6 h; max response: hits give high values; note: % of control where 0% means no effect
Summary of the method: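 Cells plated at 2,000/well and held overnight at 37 C, 5% CO2, then compound added by pin tool for 6 hr; after PathHunter detection reagent and 60 min at room temperature, chemiluminescence from enzyme complementation was read.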

[36] = qHTS assay for small molecule activators of the human pregnane X receptor (PXR) signaling pathway (AID 720659; call rule not given here; note: 0% is about no effect)

Peroxisome proliferator-activated receptor delta (Homo sapiens), sequence (Q03181 whole entry, looked up): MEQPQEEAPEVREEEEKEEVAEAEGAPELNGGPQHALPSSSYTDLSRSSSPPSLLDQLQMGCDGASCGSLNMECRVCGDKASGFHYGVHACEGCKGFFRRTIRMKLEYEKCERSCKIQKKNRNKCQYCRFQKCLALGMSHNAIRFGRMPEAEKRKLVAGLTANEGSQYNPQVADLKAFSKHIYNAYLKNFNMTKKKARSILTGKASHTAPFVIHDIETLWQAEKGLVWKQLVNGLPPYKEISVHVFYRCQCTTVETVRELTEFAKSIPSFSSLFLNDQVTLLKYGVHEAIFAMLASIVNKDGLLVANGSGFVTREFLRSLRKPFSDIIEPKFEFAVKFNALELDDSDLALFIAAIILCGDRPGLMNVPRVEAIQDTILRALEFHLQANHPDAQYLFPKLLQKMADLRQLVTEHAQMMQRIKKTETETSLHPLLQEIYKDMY
Bile acid receptor (Homo sapiens), sequence (Q96RI1 whole entry, looked up): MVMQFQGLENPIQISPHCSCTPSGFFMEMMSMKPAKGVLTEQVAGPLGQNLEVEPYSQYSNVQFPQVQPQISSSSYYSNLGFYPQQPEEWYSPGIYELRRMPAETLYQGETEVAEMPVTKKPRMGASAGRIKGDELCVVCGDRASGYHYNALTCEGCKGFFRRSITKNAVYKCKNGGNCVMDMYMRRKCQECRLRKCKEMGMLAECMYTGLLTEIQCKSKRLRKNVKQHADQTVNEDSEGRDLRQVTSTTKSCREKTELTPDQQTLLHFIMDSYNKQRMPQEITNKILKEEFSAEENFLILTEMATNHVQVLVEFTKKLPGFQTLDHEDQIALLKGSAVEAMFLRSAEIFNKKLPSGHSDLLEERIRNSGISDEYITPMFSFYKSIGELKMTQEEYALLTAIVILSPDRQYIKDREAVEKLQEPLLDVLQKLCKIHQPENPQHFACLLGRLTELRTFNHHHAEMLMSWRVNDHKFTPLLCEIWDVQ
Cytochrome P450 3A4 (Homo sapiens), sequence (P08684 whole entry, looked up): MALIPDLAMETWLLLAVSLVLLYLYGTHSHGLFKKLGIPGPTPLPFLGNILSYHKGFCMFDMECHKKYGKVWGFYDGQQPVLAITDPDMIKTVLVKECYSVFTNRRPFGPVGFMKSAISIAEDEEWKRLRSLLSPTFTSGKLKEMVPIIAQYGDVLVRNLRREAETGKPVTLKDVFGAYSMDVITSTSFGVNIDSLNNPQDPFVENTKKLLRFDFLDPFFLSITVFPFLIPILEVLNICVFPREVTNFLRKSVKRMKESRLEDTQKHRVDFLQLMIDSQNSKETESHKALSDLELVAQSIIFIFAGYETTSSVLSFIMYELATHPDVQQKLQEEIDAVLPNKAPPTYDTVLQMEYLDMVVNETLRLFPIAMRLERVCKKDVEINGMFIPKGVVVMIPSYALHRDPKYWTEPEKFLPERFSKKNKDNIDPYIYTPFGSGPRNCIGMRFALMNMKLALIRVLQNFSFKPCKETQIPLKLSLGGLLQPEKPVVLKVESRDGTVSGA
Peroxisome proliferator-activated receptor alpha (Homo sapiens), sequence (Q07869 whole entry, looked up): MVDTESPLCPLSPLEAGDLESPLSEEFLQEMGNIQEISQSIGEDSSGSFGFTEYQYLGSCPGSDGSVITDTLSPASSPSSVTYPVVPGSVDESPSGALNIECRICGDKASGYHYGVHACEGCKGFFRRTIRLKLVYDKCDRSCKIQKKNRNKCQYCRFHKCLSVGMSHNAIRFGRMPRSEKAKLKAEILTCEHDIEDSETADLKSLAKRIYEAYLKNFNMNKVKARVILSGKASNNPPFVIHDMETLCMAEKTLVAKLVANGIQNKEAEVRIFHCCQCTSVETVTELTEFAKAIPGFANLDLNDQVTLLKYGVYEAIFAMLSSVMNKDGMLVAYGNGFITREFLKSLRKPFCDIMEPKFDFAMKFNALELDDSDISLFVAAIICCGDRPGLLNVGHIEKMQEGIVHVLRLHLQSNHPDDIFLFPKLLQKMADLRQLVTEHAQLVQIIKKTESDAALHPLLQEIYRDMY
Luciferin 4-monooxygenase (Photinus pyralis), sequence (P08659 whole entry, looked up): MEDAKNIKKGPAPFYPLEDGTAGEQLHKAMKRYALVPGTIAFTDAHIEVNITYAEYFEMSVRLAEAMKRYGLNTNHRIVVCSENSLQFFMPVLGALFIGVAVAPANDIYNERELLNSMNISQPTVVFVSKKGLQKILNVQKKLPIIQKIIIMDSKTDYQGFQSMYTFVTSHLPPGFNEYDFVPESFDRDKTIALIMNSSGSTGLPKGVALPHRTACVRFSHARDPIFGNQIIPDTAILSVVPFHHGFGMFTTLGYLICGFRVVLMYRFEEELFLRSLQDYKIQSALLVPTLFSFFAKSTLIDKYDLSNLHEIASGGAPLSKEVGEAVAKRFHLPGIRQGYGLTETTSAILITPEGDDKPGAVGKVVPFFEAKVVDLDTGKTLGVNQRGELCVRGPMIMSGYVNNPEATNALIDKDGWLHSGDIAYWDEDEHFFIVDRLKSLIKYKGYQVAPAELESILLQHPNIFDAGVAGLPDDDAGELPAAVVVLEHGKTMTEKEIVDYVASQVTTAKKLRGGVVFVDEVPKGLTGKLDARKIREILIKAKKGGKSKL
Peroxisome proliferator-activated receptor gamma (Homo sapiens), sequence (P37231 whole entry, looked up): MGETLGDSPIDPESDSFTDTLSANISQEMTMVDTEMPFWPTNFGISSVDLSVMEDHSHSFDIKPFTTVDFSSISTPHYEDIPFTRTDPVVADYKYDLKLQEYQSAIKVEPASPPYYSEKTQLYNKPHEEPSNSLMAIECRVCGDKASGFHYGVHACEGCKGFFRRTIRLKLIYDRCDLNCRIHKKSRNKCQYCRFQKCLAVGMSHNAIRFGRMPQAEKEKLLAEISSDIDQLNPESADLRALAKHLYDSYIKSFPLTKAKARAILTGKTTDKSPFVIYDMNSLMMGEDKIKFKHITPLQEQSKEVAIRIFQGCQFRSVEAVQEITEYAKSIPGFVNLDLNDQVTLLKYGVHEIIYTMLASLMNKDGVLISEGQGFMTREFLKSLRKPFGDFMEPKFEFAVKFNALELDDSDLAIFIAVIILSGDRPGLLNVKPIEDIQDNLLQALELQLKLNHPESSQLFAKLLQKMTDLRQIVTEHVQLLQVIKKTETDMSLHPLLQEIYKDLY
Vitamin D3 receptor (Homo sapiens), sequence (P11473 whole entry, looked up): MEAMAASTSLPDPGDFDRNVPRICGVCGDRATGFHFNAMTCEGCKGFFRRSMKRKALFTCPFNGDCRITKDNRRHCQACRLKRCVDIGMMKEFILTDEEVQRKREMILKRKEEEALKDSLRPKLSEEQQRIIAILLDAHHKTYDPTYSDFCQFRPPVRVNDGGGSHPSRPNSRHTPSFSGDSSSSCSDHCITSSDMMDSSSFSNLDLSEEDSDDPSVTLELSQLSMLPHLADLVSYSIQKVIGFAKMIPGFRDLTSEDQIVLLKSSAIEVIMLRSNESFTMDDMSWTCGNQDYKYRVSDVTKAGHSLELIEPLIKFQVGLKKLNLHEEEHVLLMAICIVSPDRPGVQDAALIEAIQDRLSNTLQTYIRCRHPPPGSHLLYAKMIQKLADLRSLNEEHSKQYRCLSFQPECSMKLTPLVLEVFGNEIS

CC/C(=C(\c1ccccc1)c1ccc(OCCN(C)C)cc1)c1ccc(O)cc1
active: Potency [2] 50.1 µM | Potency [3] 50.1 µM | Potency [4] 31.6 µM | Potency [5] 50.1 µM | Potency [6] 50.1 µM | Potency [7] 50.1 µM | Potency [8] 50.1 µM | Potency [9] 50.1 µM | Potency [10] 50.1 µM | Potency [11] 39.8 µM | Potency [12] 50.1 µM | Potency [13] 50.1 µM | Potency [14] 50.1 µM | Potency [15] 39.8 µM | Potency [16] 50.1 µM | Potency [17] 50.1 µM | Potency [18] 50.1 µM | Potency [19] 50.1 µM | Potency [20] 50.1 µM | Potency [21] 39.8 µM | Potency [22] 50.1 µM | Potency [23] 39.8 µM | Potency [24] 50.1 µM | Potency [27] 75 µM | Potency [28] 70.8 µM
inactive: Potency [1] | activation [25] 1.2% | Potency [26]

ClC(Cl)Cl
inactive: activation [25] 0.676% | outcome [29] | Potency [30]

CC(C)O
inactive: activation [25] -0.657% | outcome [29]

Nc1ccc(Cl)cc1Cl
inactive: Potency [1] | activation [25] 0.621% and -4.4% | outcome [29]

CCOC(=O)C(C)Oc1ccc(Oc2nc3ccc(Cl)cc3o2)cc1 (centres undefined)
inactive: activation [25] -3.02% | Potency [31]

O=C1c2ccccc2C(=O)N1SC(Cl)(Cl)Cl
inactive: activation [25] 6.44% | outcome [32] | activation [33] 3.09% | activation [34] -3.47% | max response [35] 9.12% | outcome [36]
